Where “and” joins values, the source holds several entries; their conditions need not be identical. Equal entries are not always repeated. Inconclusive results are not listed. A call without a number means that no potency is given here. Calls of active or inactive are those of the source. Calls come from the whole dose curve; as a rule, active = well fitted inhibition curve with a large enough effect in the repeat runs; inconclusive = weak or mixed curves, or effect the other way; inactive = no such curve, though single readings can be large or run the other way.
Assay: qHTS assay to identify small molecule antagonists of the retinoic acid receptor (RAR) signaling pathway (AID 1159552; note: nearly all actives have a fitted effect of over 50% in size)
Settings: C3RL4 RARE luciferase reporter, retinol-stimulated, 6 h; series mostly up to 92.4 µM
Description: National Center for Advancing Translational Sciences [NCATS]
NIH Chemical Genomics Center [NCGC]
U.S. Environmental Protection Agency [EPA]
National Institutes of Environmental Health Sciences [NIEHS]
National Toxicology Program [NTP]
U.S. Food and Drug Administration [FDA]
All-trans Retinoic acid (atRA) is the potent natural metabolite of retinol and plays an important role in normal embryonic development and maintenance of cellular phenotype in adult animals. atRA is the activating ligand for the retinoic acid receptors (RARs) which form heterodimers with retinoid X receptors (RXRs) on the retinoic acid response element (RARE). Through activation of the RAR/RXRs nuclear receptors, atRA regulates the transcription of a large number of protein-coding genes and regulatory RNAs. Intracellular levels of atRA are controlled by the retinol signaling pathway (RSP) that regulates the biosynthesis and catabolism of atRA to maintain physiological levels. Chemicals that interfere with the RSP can cause abnormal intracellular levels of atRA and therefore are potential developmental toxicants. To assess compounds for the potential adverse effect on embryonic development through interfering with retinol signaling, a cell-based RARE luciferase reporter gene assay was used. C3RL4 cell line (OARSA/CFSAN/FDA, Laurel, MD) was used to screen Tox21 10K compound library for identifying inhibitors of the RSP.
Tox21 Assay Protocol Summary:
C3RL4 cells were seeded at 1,000/well in 4 uL of assay medium into white solid 1,536-well tissue culture plates (Greiner Bio-One North America Inc. Monroe, NC) using a Multidrop Combi (Thermo Scientific, Waltham, MA) dispenser. After incubation at 37 C and 5% CO2 for an overnight, 23 nL of compounds dissolved in DMSO, positive control or DMSO only were transferred by a Pintool station (Kalypsys, San Diego, CA). One ul of 1 uM (final concentration) of Retinol was added right after the compound addition by using a Flying Reagent Dispenser (FRD) (Aurora Discovery, San Diego, CA). After 6 hr incubation at 37 C and 5% CO2, 5 uL of Amplite Luciferase reagent (AAT Bioquest Inc. Sunnyvale, CA) was added to each assay plate using an FRD. Luminescence was quantified on a ViewLux plate reader (PerkinElmer, Waltham, MA) after 30 min incubation at room temperature.
Potency is the fitted concentration of half-maximal effect.

Structure (SMILES) | Potency
CCCCCCC[CH2][Sn]([Cl])([Cl])[CH2]CCCCCCC | inactive
NC(=O)C(Cl)Cl | inactive
CN/C(=N\[N+](=O)[O-])NCc1cnc(Cl)s1 | inactive
CN1C2CCC(C)(C)C1CC(OC(=O)C(O)(c1cccs1)c1cccs1)C2 (stereo not given) | inactive
O=C1C(Cl)=C(Cl)C(=O)C(Cl)=C1Cl | 54.3 µM (active) and 61.1 µM (active)
CC1(C)C(C=C(Cl)Cl)C1C(=O)OC(C#N)c1ccc(F)c(Oc2ccccc2)c1 (stereo not given) | inactive
C=C(C)C(=O)[O][Sn]([CH2]CCC)([CH2]CCC)[CH2]CCC | 2.73 µM (active)
CCCCCCCc1ccc(O)cc1 | inactive
c1ccc2c(c1)cc1ccc3cccc4ccc2c1c34 | inactive
c1ccc2nc(N3CCNCC3)ccc2c1 | inactive
CN(C)CCc1c[nH]c2ccccc12 | inactive
[F][Sn]([c]1ccccc1)([c]1ccccc1)[c]1ccccc1 | 0.243 µM (active)
C[C@]12CC[C@H]3[C@@H](CCC4=CC(=O)CC[C@@H]43)[C@@H]1CC[C@@H]2OC(=O)CCc1ccco1 | inactive
CC(=O)[O][Pb]([c]1ccccc1)([c]1ccccc1)[c]1ccccc1 | 0.486 µM (active)
N#CSCc1ccccc1 | 48.8 µM (active)
CC(C)N(C(=O)CCl)c1ccccc1 | 27.3 µM (active) and 30.6 µM (active)
CCCCC(CC)COC(=O)OOC(C)(C)C (stereo not given) | inactive
COc1nc(C)nc(NC(=O)NS(=O)(=O)c2ccccc2Cl)n1 | inactive
Oc1cc(Cl)cc(Cl)c1 | inactive
O=C(O)CCCCCCNC1c2ccccc2CCc2ccccc21 | inactive

Structure (SMILES) | Potency
CC(Cl)CCl (stereo not given) | inactive
O=Cc1ccccc1 | inactive
C#CC1(O)CCCCC1 | inactive
O=C(CCCCl)c1ccc(F)cc1 | inactive
O=c1[nH]c2cc(Cl)ccc2n1C1CCNCC1 | inactive
COc1ccc2c3c1O[C@H]1[C@H](O)CC[C@H]4[C@@H](C2)N(C)CC[C@@]341 | inactive
CN1C(=O)[C@@H](NC(=O)c2cc3ccccc3[nH]2)N=C(c2ccccc2)c2ccccc21 | inactive
N#CC(C#N)=NNc1cccc(Cl)c1 | 2.73 µM (active)
Nc1c(Cl)c(Cl)c(Cl)c(Cl)c1Cl | inactive
Cc1cccc(Cc2cnc[nH]2)c1C | inactive
Nc1nc(N)c(N)c(N)n1 | inactive
c1ccc(Nc2ccc(Nc3ccccc3)cc2)cc1 | inactive
CCCCN(CCCC)C(=S)S | inactive
ClC1(Cl)C2(Cl)C3(Cl)C4(Cl)C(Cl)(Cl)C5(Cl)C3(Cl)C1(Cl)C5(Cl)C24Cl (stereo not given) | inactive
[O]=[Cr][O][Cr]=[O] | inactive
S=C=Nc1ccccc1 | inactive
O=S1OCC2C(CO1)C1(Cl)C(Cl)=C(Cl)C2(Cl)C1(Cl)Cl (stereo not given) | 48.6 µM (active) and 54.4 µM (active)
C[C@]12Cc3cn[nH]c3C[C@@H]1CC[C@@H]1[C@@H]2CC[C@@]2(C)[C@H]1CC[C@]2(C)O | inactive
CCOP(=O)(Sc1ccccc1)Sc1ccccc1 | 48.6 µM (active)
O=S(=O)(O)F | inactive

Reference: PubChem BioAssay (Tox21)
